Test results from the supplement of paper PMC6555819.

Tests used:
Assay in all cases: PBM binding z-score (relative to random genomic background probes); higher = stronger binding; sequences stand for … in GC…GCGATTGACAGCGTAGAATGAAGG
[1] = system: RARb homodimer (NR concentration 270 nM)
Procedure, shortened: (§1)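 Custom Agilent 4×180K protein-binding microarrays carried double-stranded probes. Their 34-nt variable regions held direct-repeat seeds, single-nucleotide variants, half-site ablations and random human genomic background sequences. Arrays were incubated 1 h with ligand-free nuclear receptor dimers in PBS pH 7.4, 2% milk, 0.02% Triton X-100, 1 mM DTT, 0.2 mg/mL BSA and 0.4 mg/ml salmon testes DNA. Antibodies against each partner (one per run) detected binding, and scanned fluorescence was regression-normalized. Binding z-scores use random background probes as reference.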

[2] = system: RARg:RXRa (NR concentration 270 nM, RXRa partner concentration 90 nM)
Procedure, shortened: as §1

[3] = system: RARg homodimer (NR concentration 270 nM)
Procedure, shortened: as §1

[4] = system: RXRa DBDmut IVT, anti-RXR (DBD mutation: RXRa K156A/R161A, NR concentration 90 nM)
Procedure, shortened: as §1

[5] = system: RXRa homodimer (NR concentration 180 nM)
Procedure, shortened: as §1

[6] = system: THRa:RXRa (NR concentration 90 nM, RXRa partner concentration 90 nM)
Procedure, shortened: as §1

[7] = system: THRa homodimer (NR concentration 90 nM)
Procedure, shortened: as §1

[8] = system: VDR homodimer (NR concentration 270 nM)
Procedure, shortened: as §1

Q: Which results are given for ACAGACAGGTGATTAAGGTAACTCAGGCTATCAT?
A: PBM binding z-score [1]: 0.49; PBM binding z-score [2]: 0.29; PBM binding z-score [3]: 0.554; PBM binding z-score [4]: 0.282; PBM binding z-score [5]: 0.366; PBM binding z-score [6]: 2.77; PBM binding z-score [7]: 1.93; PBM binding z-score [8]: 0.0908

Q: How did the PBM binding z-score [1] turn out when TAGCCTAGGTCATGCGGGCCGGTATAGTGTCGGC was run?
A: The PBM binding z-score was 2.61.

Q: And the PBM binding z-score [2]?
A: Its PBM binding z-score is 3.71.

Q: And the PBM binding z-score [3]?
A: Its PBM binding z-score is 4.32.

Q: And the PBM binding z-score [4]?
A: The PBM binding z-score was 0.444.

Q: And the PBM binding z-score [5]?
A: Its PBM binding z-score is 3.02.

Q: And the PBM binding z-score [6]?
A: Its PBM binding z-score is 2.97.

Q: What about the PBM binding z-score [7] of the same sequence?
A: The PBM binding z-score was 0.888.

Q: What about the PBM binding z-score [8] of the same sequence?
A: The PBM binding z-score was 0.344.

Q: What does the source list for CGAACTAGCTCATCCAGGACAGTGAATACATTGA?
A: PBM binding z-score [1]: 0.118; PBM binding z-score [2]: -0.191; PBM binding z-score [3]: 0.156; PBM binding z-score [4]: 0.64; PBM binding z-score [5]: 0.0877; PBM binding z-score [6]: 1; PBM binding z-score [7]: 0.936; PBM binding z-score [8]: 0.271

Q: For CAAACTAGGTCAAGAGGTCTAAGTCCGCTTCCCG, which PBM binding z-score [1] is on record?
A: The PBM binding z-score was 3.42.

Q: And the PBM binding z-score [2]?
A: Its PBM binding z-score is 4.23.

Q: And the PBM binding z-score [3]?
A: The PBM binding z-score was 4.4.

Q: What about the PBM binding z-score [4] of the same sequence?
A: Its PBM binding z-score is 1.73.

Q: And the PBM binding z-score [5]?
A: The PBM binding z-score was 2.76.

Q: What about the PBM binding z-score [6] of the same sequence?
A: Its PBM binding z-score is 2.82.

Q: What about the PBM binding z-score [7] of the same sequence?
A: Its PBM binding z-score is 1.1.

Q: And the PBM binding z-score [8]?
A: The PBM binding z-score was 1.23.

Q: Which PBM binding z-score [1] does the source give for CCAGACAGGTGAGAGGTAACTCAGTCTGGTACGC here?
A: Its PBM binding z-score is 0.491.

Q: What about the PBM binding z-score [2] of the same sequence?
A: Its PBM binding z-score is 0.564.

Q: And the PBM binding z-score [3]?
A: Its PBM binding z-score is 0.526.

Q: And the PBM binding z-score [4]?
A: The PBM binding z-score was -0.348.

Q: What about the PBM binding z-score [5] of the same sequence?
A: Its PBM binding z-score is 0.784.

Q: And the PBM binding z-score [6]?
A: The PBM binding z-score was 0.574.

Q: What about the PBM binding z-score [7] of the same sequence?
A: Its PBM binding z-score is -0.109.

Q: And the PBM binding z-score [8]?
A: The PBM binding z-score was -0.514.

Q: For GCAGACAGGCGAAACGCAGGTAACTCAGGGTGGC, which PBM binding z-score [1] is on record?
A: Its PBM binding z-score is -0.842.

Q: What about the PBM binding z-score [2] of the same sequence?
A: Its PBM binding z-score is -0.359.

Q: And the PBM binding z-score [3]?
A: The PBM binding z-score was -0.272.

Q: And the PBM binding z-score [4]?
A: Its PBM binding z-score is -0.577.

Q: What about the PBM binding z-score [5] of the same sequence?
A: The PBM binding z-score was -0.167.

Q: What about the PBM binding z-score [6] of the same sequence?
A: Its PBM binding z-score is 0.338.

Q: And the PBM binding z-score [7]?
A: Its PBM binding z-score is -0.81.

Q: And the PBM binding z-score [8]?
A: The PBM binding z-score was -0.974.

Q: GTACCAATGTGAATAGGTCGTTGATGAGTAGGCG was tested. Which PBM binding z-score [1] did it give?
A: Its PBM binding z-score is 0.0633.

Q: And the PBM binding z-score [2]?
A: The PBM binding z-score was 0.177.

Q: What about the PBM binding z-score [3] of the same sequence?
A: The PBM binding z-score was 0.344.

Q: And the PBM binding z-score [4]?
A: The PBM binding z-score was -0.108.

Q: What about the PBM binding z-score [5] of the same sequence?
A: The PBM binding z-score was 0.356.

Q: And the PBM binding z-score [6]?
A: The PBM binding z-score was -0.0211.

Q: And the PBM binding z-score [7]?
A: The PBM binding z-score was -0.677.

Q: What about the PBM binding z-score [8] of the same sequence?
A: The PBM binding z-score was 0.254.
